{"source": "PubChem BioAssay AID1224858", "about": "(National Center for Advancing Translational Sciences (NCATS), 2016)", "note": "Records with an inconclusive call do not appear. Active and inactive are the calls of the source. The call rests on the fitted dose curve; in most records, active means well fitted inhibition curve with a large enough effect; inconclusive means small, poorly fitted or top-dose-only effect; inactive means no such curve, though single readings can be large or run the other way."}
{"assay": "Confirmation assay for measurement of the activity of small molecule inhibitors on Zika virus induced Caspase-3 activity in human astrocytes", "conditions": "ZIKV-induced caspase-3/7 luminescence, 6 h; series mostly up to 46.1 µM", "in_short": "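Human astrocytes were pretreated 1 h with compound, then infected with ZIKV (2 FFU/cell) for 6 h at 37 C. Caspase-3/7 activity by Caspase-Glo luminescence; percent inhibition versus uninfected and infected wells.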"}
{"smiles": "CCN(CC)c1ccc(C(=C2C=CC(=[N+](CC)CC)C=C2)c2cc(S(=O)(=O)O)ccc2S(=O)(=O)[O-])cc1", "Potency": "7.74 µM (active)"}
{"smiles": "Nc1ccc(-c2ccc3ccccc3n2)cc1", "Potency": "4.35 µM (active)"}
{"smiles": "O=C1NC(=O)C(=Cc2ccc(-c3ccc(F)cc3)o2)S1", "Potency": "12.3 µM (active)"}
{"smiles": "O=c1cc(-c2ccccc2)oc2cc(O)c(O)c(O)c12", "Potency": "inactive"}
{"smiles": "O=C(Nc1ccc(C(=O)O)c(O)c1)c1ccccc1", "Potency": "4.89 µM (active)"}
{"smiles": "CC(C(=O)O)c1ccc(C(=O)c2ccccc2)s1", "note": "(configuration not stated)", "Potency": "6.15 µM (active)"}
{"smiles": "CN1CC(=O)N/C1=N/C(=O)Nc1cccc(Cl)c1", "Potency": "10.9 µM (active)"}
{"smiles": "c1ccc(CCNc2nc(-c3ccccc3)cs2)cc1", "Potency": "10.9 µM (active)"}
{"smiles": "CC(=C(CCOC(=O)C(C)C)SSC(CCOC(=O)C(C)C)=C(C)N(C=O)Cc1cnc(C)nc1N)N(C=O)Cc1cnc(C)nc1N", "Potency": "inactive"}
{"smiles": "O=S(=O)(O)c1ccc2nc(-c3ccccc3)[nH]c2c1", "Potency": "1.95 µM (active)"}
{"smiles": "Cc1cc(O)c2c(c1)C(=O)c1cc(O)cc(O)c1C2=O", "Potency": "2.75 µM (active)"}
{"smiles": "CC(=NNC(=S)N1CCC1)c1ccccn1", "Potency": "inactive"}
{"smiles": "CC[C@@]1(O)C[C@H](O[C@H]2C[C@H](N(C)C)[C@H](O[C@H]3C[C@H](O)[C@H](O[C@H]4CCC(=O)[C@H](C)O4)[C@H](C)O3)[C@H](C)O2)c2c(cc3c(c2O)C(=O)c2c(O)cccc2C3=O)[C@@H]1C(=O)OC", "Potency": "inactive"}
{"smiles": "COc1ccc(-c2cc(=O)c3c(O)cc(O)cc3o2)cc1O", "Potency": "13.8 µM (active)"}
{"smiles": "O=C(Oc1ccccc1)c1cccc(C(=O)Oc2ccccc2)c1", "Potency": "6.31 µM (active)"}
{"smiles": "CC1(C)OC2=C(C(=O)c3ccccc3C2=O)[C@H](NCc2ccccc2)[C@H]1O", "Potency": "35.5 µM (active)"}
{"smiles": "Cc1oncc1C(=O)Nc1ccc(C(F)(F)F)cc1", "Potency": "3.88 µM (active)"}
{"smiles": "Cc1c(N)c(=O)n(-c2ccccc2)n1C", "Potency": "inactive"}
{"smiles": "CCCCCCCC/C=C/C(=O)O", "Potency": "inactive"}
{"smiles": "CC(C)OC(=O)CCCC=CC[C@@H]1[C@H](C=C[C@@H](O)COc2cccc(C(F)(F)F)c2)[C@H](O)C[C@@H]1O", "Potency": "inactive"}
{"smiles": "Cc1cccc(C#Cc2ccccc2)n1", "Potency": "6.15 µM (active)"}
{"smiles": "CC(=O)Nc1ccc([C@H](C)C(=O)Nc2ncc(C(C)C)s2)cc1", "Potency": "10.9 µM (active)"}
{"smiles": "O=C(O)[C@H](CC(=O)N1C[C@@H]2CCCC[C@H]2C1)Cc1ccccc1", "Potency": "inactive"}
{"smiles": "CO[C@H]1C(=O)[C@]2(C)[C@@H](OC)C[C@H]3OC[C@@]3(OC(C)=O)[C@H]2[C@H](OC(=O)c2ccccc2)[C@]2(O)C[C@H](OC(=O)[C@H](O)[C@@H](NC(=O)OC(C)(C)C)c3ccccc3)C(C)=C1C2(C)C", "Potency": "inactive"}
{"smiles": "Nc1ccc(N=Nc2ccccc2)c(N)n1", "Potency": "15.5 µM (active)"}
{"smiles": "Nc1ccc2c(c1)CN1C(=O)c3ccccc3C1=N2", "Potency": "2.13 µM (active)"}
{"smiles": "CCCCCCOc1ccccc1C(N)=O", "Potency": "inactive"}
{"smiles": "Cc1c(NC(=O)c2ccc(C(C)(C)C)cc2)cccc1-c1cn(C)c(=O)c(Nc2ccc(C(=O)N3CCOCC3)cc2)n1", "Potency": "inactive"}
{"smiles": "O=C(Nc1ccc([N+](=O)[O-])cc1Cl)c1cc(Cl)ccc1O", "Potency": "1.73 µM (active)"}
{"smiles": "Cc1ccc(O)c(-n2nc3ccccc3n2)c1", "Potency": "7.74 µM (active)"}
{"smiles": "CC(C)(C)OC(=O)CN(Cc1ccc(Cl)cc1)Cc1ccc([N+](=O)[O-])s1", "Potency": "inactive"}
{"smiles": "CN(C)CCCSc1ccccc1NC(=O)/C=C/c1ccccc1", "Potency": "13.8 µM (active)"}
